The values below come from PubChem BioAssay (EPA / NIEHS).

“And” between values parts separate entries of the source, which are not always exact repeats. Identical values can stand only once. Records with an inconclusive call do not appear. More than one record can exist for a structure, and the calls need not agree. The source made the active and inactive calls. The calls were made as follows: active = hit-call score of the fitted dose curve at least 0.9, where 1 is the maximum; inconclusive = response in the unintended direction; inactive = score below 0.9.

Assay [1] has as its target human Peroxisome Proliferator-activated Receptor alpha (PPARa), PPARA (gene 5465) (UniProt Q07869). Kind of assay: NVS_NR_hPPARa: NovaScreen (NVS) Nuclear Receptor Binding Assay for human Peroxisome Proliferator-activated Receptor alpha (PPARa) (AID 2283359).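 Also: activity means loss of TR-FRET signal versus DMSO baseline.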 Put shortly: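 TR-FRET signal measured at 1 h post-dosing; loss-of-signal versus DMSO negative control taken as activity. Extracted gene-protein, cell-free format. Initial single-point duplicates at 25 uM, then concentration-response retests.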

Assay [2] has as its target human Thyroid Receptor Alpha (TRa), THRA (gene 7067) (UniProt P10827). The assay is described as follows: NVS_NR_hTRa_Antagonist: NovaScreen (NVS) Nuclear Receptor Binding Assay for human Thyroid Receptor Alpha Antagonism (TRa) (AID 2283362).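 Also: activity is loss of signal relative to DMSO baseline.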 Put shortly: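 Actives from a duplicate 25 uM single-point screen were retested in concentration series. The cell-free antagonist-format binding assay was read by AlphaLISA chemiluminescence at 1 h, scored as signal loss relative to DMSO.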

Assay [3] concerns the target Glucocorticoid receptor (Homo sapiens) (UniProt P04150). Kind of assay: NVS_NR_hGR: NovaScreen (NVS) Nuclear Receptor Binding Assay for human Glucocorticoid Receptor (GR) (AID 2283363).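 As to AC50: activity is loss of specific radioligand binding signal relative to DMSO.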 Put shortly: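 Filter scintillation readout of tritiated/iodinated radioligand displaced by test chemical; cell-free extracted protein; 16 h. DMSO = negative control/baseline. Duplicate single-point 25 uM screen, then concentration-response on actives.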

Assay [4] addresses Nuclear receptor subfamily 1 group I member 2 (Homo sapiens) (UniProt O75469). Kind of assay: NVS_NR_hPXR: NovaScreen (NVS) Nuclear Receptor Binding Assay for human Pregnane X Receptor (PXR) (AID 2283365).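 Also: a drop in FRET signal versus DMSO baseline means the compound binds.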 Put shortly: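 Human PXR binding measured by TR-FRET in a cell-free format, 2 h exposure. Single-concentration duplicates at 25 uM preceded concentration-response retests of actives; endpoint fitted positively relative to DMSO, loss of signal indicating binding.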

For assay [5], the target named is rat Androgen Receptor (AR), Ar (gene 24208) (UniProt P15207). Kind of assay: NVS_NR_rAR: NovaScreen (NVS) Nuclear Receptor Binding Assay for rat Androgen Receptor (AR) (AID 2283366). Put shortly:
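Actives from a duplicate single-concentration (25 uM) primary run went on to concentration series. Displacement of radioligand was counted by filtration and scintillation, 18 h post-dose, using prostate extracts from testosterone-pretreated rats, with DMSO as baseline.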

The target of assay [6] is Estrogen receptor (Homo sapiens) + Estrogen receptor beta (Homo sapiens) (UniProt P03372+Q92731). Kind of assay: OT_ER_ERaERb_1440: Odyssey Thera (OT) 24-hour HEK293T Protein-Complementation Assay for Estrogen Receptor-alpha/-beta Homodimer (AID 2283356).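 Also: heteromer of ER alpha and ER beta binding domains; hits raise reporter fluorescence and both agonists and antagonists give an increase.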 Put shortly: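 Fragment complementation between ER alpha (310-547) and ER beta (263-489) ligand-binding domains in HEK293T cells; signal read 24 h post-dosing by laser scanning cytometer. Gain of fluorescence relative to DMSO fitted.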
Estrogen receptor (Homo sapiens) + Estrogen receptor beta (Homo sapiens), sequence (P03372 whole entry, looked up, the tested form may be a part): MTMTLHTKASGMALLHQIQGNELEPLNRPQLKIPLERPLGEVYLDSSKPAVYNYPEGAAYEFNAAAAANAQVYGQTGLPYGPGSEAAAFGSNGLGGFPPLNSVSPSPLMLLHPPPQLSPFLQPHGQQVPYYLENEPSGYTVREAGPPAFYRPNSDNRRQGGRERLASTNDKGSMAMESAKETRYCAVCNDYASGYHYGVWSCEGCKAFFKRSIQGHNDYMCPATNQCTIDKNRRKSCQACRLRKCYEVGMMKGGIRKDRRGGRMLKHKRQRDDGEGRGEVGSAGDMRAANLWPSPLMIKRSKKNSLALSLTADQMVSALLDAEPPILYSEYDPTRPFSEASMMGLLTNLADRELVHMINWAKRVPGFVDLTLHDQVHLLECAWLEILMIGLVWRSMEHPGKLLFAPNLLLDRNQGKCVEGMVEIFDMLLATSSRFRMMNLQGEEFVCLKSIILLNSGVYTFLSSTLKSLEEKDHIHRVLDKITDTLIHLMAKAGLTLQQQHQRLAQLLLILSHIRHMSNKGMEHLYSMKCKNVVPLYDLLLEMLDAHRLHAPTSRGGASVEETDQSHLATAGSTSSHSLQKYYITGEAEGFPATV
Estrogen receptor (Homo sapiens) + Estrogen receptor beta (Homo sapiens), sequence (Q92731 whole entry, looked up, the tested form may be a part): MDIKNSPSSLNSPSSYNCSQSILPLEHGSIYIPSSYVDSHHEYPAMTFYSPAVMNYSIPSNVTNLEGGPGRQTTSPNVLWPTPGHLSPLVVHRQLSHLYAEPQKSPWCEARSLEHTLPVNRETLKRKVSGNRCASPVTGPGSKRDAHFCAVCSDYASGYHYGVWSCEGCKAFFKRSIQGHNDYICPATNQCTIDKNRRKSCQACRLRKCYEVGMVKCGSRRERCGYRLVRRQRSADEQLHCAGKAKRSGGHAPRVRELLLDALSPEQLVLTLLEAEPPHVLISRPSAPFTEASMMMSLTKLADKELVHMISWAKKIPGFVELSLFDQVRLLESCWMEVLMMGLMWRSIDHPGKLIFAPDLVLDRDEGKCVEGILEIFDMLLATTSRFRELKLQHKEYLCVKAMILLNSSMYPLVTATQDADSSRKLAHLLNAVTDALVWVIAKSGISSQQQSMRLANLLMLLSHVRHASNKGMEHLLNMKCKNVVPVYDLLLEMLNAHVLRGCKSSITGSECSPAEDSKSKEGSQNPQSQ

Another assay deals with PGR (gene 5241) (UniProt P06401). The assay is described as follows: NVS_NR_hPR: NovaScreen (NVS) Nuclear Receptor Binding Assay for human Progestron Receptor (PR) (AID 2283360).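 Also: active means loss of bound radioligand signal versus DMSO baseline.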 The gist of the method:
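T47D-derived receptor preparation, cell-free, with tritiated or iodinated radioligand displacement measured by scintillation 18 h post-dosing. Single 25 uM duplicate screen, then concentration series; signal loss relative to DMSO.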

The target in assay [7] is Retinoic acid receptor alpha (Homo sapiens) (UniProt P10276). Kind of assay: NVS_NR_hRARa_Agonist: NovaScreen (NVS) Nuclear Receptor Binding Assay for human Retinoic Acid Alpha Receptor Agonism (RAR) (AID 2283361). The gist of the method: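 TR-FRET signal, 2 h post-dosing; cell-free extracted protein; DMSO = baseline, positive fitting direction; 25 uM single-point duplicate, then concentration series for actives.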
Retinoic acid receptor alpha (Homo sapiens), sequence (P10276 whole entry, looked up): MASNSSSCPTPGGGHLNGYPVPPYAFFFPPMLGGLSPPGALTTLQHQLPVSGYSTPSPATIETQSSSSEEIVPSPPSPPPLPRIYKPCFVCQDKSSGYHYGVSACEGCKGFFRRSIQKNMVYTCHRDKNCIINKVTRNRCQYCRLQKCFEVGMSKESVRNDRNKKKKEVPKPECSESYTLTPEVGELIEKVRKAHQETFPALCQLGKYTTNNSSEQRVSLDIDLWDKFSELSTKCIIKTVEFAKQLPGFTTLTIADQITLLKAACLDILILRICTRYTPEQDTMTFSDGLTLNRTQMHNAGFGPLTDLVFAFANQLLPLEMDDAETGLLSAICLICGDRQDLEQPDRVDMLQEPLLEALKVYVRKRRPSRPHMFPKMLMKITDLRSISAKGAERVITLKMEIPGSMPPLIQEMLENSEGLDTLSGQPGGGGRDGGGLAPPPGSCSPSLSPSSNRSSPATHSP

In assay [8] the target is Estrogen receptor beta (Homo sapiens) (UniProt Q92731). The assay is described as follows: OT_ER_ERbERb_0480: Odyssey Thera (OT) 8-hour HEK293T Protein-Complementation Assay for Estrogen Receptor-beta/-beta Homodimer (AID 2283357).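 Also: active means signal gain over DMSO baseline.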 Put shortly:
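Homodimerization of ER-beta LBD measured by protein-fragment complementation in HEK293T; 8 h dosing; fixed, Draq5 counterstain; fluorescence intensity gain over DMSO baseline, positive fitting direction; laser scanning cytometry.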

Estrogen receptor beta (Homo sapiens), sequence (Q92731 whole entry, looked up, the tested form may be a part): as the sequence (Q92731 whole entry, looked up, the tested form may be a part) above
Nuclear receptor subfamily 1 group I member 2 (Homo sapiens), sequence (O75469 whole entry, looked up): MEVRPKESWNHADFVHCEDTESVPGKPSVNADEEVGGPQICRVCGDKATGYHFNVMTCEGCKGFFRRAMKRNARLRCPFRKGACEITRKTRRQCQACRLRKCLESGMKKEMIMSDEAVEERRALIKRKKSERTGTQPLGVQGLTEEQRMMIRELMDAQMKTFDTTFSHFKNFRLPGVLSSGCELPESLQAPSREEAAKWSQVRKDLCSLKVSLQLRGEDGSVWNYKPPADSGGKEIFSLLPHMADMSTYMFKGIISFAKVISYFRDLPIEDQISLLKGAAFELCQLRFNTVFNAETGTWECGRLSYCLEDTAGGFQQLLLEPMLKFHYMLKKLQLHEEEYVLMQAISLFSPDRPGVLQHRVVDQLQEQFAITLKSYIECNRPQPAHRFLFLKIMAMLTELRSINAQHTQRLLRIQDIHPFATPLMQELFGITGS
human Peroxisome Proliferator-activated Receptor alpha (PPARa), PPARA (gene 5465), sequence (Q07869 whole entry, looked up): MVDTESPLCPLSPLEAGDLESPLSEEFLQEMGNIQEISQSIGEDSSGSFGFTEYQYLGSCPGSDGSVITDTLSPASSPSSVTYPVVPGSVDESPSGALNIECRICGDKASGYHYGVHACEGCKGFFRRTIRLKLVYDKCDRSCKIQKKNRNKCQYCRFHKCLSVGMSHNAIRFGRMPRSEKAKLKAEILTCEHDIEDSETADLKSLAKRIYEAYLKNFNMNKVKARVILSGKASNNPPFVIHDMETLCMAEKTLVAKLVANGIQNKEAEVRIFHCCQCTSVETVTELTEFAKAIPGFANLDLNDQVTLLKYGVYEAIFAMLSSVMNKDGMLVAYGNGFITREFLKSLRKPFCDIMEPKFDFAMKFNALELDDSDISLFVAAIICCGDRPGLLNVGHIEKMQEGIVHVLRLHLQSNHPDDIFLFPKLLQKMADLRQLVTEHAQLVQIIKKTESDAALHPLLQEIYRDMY
Glucocorticoid receptor (Homo sapiens), sequence (P04150 whole entry, looked up): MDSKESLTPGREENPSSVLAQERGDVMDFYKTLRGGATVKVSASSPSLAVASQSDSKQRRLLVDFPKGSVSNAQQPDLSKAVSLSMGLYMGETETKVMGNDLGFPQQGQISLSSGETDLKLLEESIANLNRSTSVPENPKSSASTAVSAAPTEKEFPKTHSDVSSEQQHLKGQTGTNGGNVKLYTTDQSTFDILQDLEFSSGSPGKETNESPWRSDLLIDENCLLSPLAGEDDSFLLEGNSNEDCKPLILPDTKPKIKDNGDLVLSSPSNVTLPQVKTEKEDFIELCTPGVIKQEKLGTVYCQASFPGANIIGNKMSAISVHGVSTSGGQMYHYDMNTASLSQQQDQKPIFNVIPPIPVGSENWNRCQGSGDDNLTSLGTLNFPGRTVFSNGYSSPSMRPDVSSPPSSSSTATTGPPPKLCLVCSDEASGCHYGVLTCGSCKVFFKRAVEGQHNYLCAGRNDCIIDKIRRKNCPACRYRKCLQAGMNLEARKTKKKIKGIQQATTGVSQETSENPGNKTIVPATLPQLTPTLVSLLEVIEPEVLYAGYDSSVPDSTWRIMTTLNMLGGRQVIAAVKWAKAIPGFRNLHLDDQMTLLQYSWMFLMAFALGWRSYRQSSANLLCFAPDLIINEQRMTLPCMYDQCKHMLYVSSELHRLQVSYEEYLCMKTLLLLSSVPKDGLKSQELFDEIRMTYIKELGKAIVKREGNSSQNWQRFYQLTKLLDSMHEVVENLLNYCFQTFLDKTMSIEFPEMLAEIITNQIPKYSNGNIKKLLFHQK
PGR (gene 5241), sequence (P06401 whole entry, looked up): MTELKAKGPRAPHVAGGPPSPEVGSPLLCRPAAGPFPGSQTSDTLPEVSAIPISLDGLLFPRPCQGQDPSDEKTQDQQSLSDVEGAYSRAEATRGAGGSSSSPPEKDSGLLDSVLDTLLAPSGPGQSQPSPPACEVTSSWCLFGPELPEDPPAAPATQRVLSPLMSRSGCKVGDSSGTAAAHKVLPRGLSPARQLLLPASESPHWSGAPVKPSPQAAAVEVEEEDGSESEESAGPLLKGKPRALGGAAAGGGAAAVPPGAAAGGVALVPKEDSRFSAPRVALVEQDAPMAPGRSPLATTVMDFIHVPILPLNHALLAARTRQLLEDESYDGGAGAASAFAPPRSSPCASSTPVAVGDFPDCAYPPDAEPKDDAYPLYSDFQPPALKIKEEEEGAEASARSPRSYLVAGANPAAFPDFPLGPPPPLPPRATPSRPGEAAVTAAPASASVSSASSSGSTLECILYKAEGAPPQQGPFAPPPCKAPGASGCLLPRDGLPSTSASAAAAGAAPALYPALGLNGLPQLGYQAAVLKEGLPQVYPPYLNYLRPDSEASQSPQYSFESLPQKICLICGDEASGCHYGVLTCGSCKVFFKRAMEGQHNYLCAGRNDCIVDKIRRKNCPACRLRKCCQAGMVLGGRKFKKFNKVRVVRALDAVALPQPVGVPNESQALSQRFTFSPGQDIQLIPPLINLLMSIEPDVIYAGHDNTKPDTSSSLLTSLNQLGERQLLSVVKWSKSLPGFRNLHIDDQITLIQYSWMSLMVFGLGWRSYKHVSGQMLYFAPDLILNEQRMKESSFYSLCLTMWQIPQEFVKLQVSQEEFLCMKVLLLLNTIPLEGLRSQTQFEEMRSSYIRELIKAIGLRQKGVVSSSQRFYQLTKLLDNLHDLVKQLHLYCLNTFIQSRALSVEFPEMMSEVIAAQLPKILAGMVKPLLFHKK
human Thyroid Receptor Alpha (TRa), THRA (gene 7067), sequence (P10827 whole entry, looked up): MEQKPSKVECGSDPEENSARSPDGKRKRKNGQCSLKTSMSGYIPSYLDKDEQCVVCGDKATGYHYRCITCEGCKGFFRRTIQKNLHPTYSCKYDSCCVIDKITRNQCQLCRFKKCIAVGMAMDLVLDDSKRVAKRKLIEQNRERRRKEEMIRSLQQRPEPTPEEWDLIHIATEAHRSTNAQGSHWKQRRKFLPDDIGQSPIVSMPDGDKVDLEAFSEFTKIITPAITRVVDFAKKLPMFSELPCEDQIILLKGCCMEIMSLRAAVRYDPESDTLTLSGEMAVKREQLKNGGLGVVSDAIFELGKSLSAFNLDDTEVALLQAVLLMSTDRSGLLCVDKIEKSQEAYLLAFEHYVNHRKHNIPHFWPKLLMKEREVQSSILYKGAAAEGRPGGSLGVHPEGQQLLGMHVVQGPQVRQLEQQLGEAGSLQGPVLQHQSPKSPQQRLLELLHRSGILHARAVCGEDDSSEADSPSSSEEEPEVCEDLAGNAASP

On to `CC(=O)C=C(C)C`, for which the call in [1] was inactive. Same read-out and setting: the same measure for `CCCCCCCCSC(=O)Oc1cc(Cl)nnc1-c1ccccc1`: “inactive”. As to `O=C1C2(Cl)C3(Cl)C4(Cl)C(Cl)(Cl)C5(Cl)C3(Cl)C1(Cl)C5(Cl)C24Cl` (centres undefined), the compound was called inactive in assay [1], in assay [2], in [4] and in assay [5]. The AC50 in assay [3] was 841 nM (active) and 992 nM (active) and 186 nM (active). In the case of `Cc1ccccc1C(=O)Nc1cccc(OC(C)C)c1`, the result in assay [6] was inactive. The AC50 in [4] was 7.03 µM (active). For the compound `N#CCc1ccc(Cl)cc1`, the result with PGR (gene 5241) was inactive. As for `COc1cc(-c2ccc(N)c(OC)c2)ccc1N`, in [1], the AC50 was 14.1 µM (active) and the call was inactive. The outcome in [7] was inactive. `CC(C)(OO)c1ccccc1`: the outcome in [3] was inactive. For `CN(C)N=O`, the compound was called inactive in assay [8].

Take `C[C@@H]1C[C@@H]([C@H](O)CC2CC(=O)NC(=O)C2)C(=O)[C@@H](C)C1`: the result in assay [8] and in [4] was inactive. Regarding `CC1(C)CCC(Cc2ccc(Cl)cc2)C1(O)Cn1cncn1` (centres undefined), the outcome in [4] was inactive.

In the case of `Nc1ccc(-c2ccc(N)c(Cl)c2)cc1Cl`, the AC50 with PGR (gene 5241) was 41.1 µM (active).

By AC50 is commonly meant the concentration at which the activity in the assay is half-maximal.
